From ChEMBL document CHEMBL4513216, “Probing the Open Global Health Chemical Diversity Library for Multistage-Active Starting Points for Next-Generation Antimalarials” (ACS Infect Dis, 2020)
Out of some 65,000 compounds screened, about 2,100 (3.2%) showed an effect of 50% or more. The median lay at about -52%. This excerpt belongs to a sample that is enriched for strong results.

Test system: Plasmodium falciparum
Experiment: Screen against P. falciparum Asexual Blood Stage (ABS), at 5uM
Type: functional, Dd2
Conditions: tested at 5 uM

SMILES | INHIBITION [%]
CN(C)c1ccc(CNC2=NCCCN2)cc1 | -56.7
Clc1ccc(N2CCN(CCCN3CCCCC3)CC2)nc1 | 69.2
CCSCCC(=O)NC1CCN(C(C)c2ccccc2)CC1 (configuration not stated) | -58.8
CN1CCCC1CCn1ccnc1-c1nc(-c2ccccc2)no1 (configuration not stated) | 57.6
O=C1CC2(CCCNC2)C(=O)N1Cc1cccc(F)c1 (configuration not stated) | -47.2
Cc1cc(N(C)CCN(C)C2CCCC2)n2nc(C)cc2n1 | 55.7
CC(C)CC(=O)Nc1cccc(CNCc2cccs2)c1 | -70.1
COCCCN1CCN([C@@H]2c3ccccc3C3(CCNCC3)[C@H]2O)CC1 | -68.7
Cc1occc1C(=O)N1CCC2(CCC2NC(=O)c2ccn(C)c2)CC1 (configuration not stated) | -23.1
Cc1cnn(CC(C)NCc2ccc(OCc3cccnc3)cc2)c1 (configuration not stated) | 36.7
Cc1cc(C[C@@H]2COC[C@H]2NCc2ccc(Cl)c(Cl)c2)on1 | -65.7
CN(C[C@@H]1CCC[C@@H]2CN(c3ncccn3)C[C@@H]21)C1CC1 | 17.5
CCN1CCc2nc(N3CCOCC3)nc(NC(C)C)c2C1 | 16.7
CCS(=O)(=O)NC(CCSC)C(=O)Nc1cc(F)ccc1C (configuration not stated) | -26.6
CC(C)(C(=O)NCC1CCN(Cc2cccnc2)C1)c1ccccc1 (configuration not stated) | 53.2
CCc1noc(C2CCCCN2C(=O)c2cc(C)oc2C)n1 (configuration not stated) | -14.9
COc1ccc(C(=O)N2C[C@@H](c3ccccc3)[C@@H]3NCCCC[C@@H]32)cc1 | -70.2
CN1CCC2(CCN(S(=O)(=O)c3ccc(-c4cnco4)s3)CC2)C1 | 68.4
CC(=O)c1cc(CN2C[C@@H](NS(=O)(=O)N(C)C)[C@H](C(C)C)C2)cs1 | 32.8
CN(C)CC(=O)N1CCC2(CCc3ccc(-c4ccncc4)cc32)CC1 | -41.7
CSc1ccc(C(=O)N2CCOCC2c2c(C)n[nH]c2C)o1 (configuration not stated) | -159
c1cnc2c(c1)cc([C@H]1CCCO1)n2CCN1CCCCC1 | 25.8
OC1CCN(CCCNc2ncccn2)CC1 | -61.1

SMILES | INHIBITION [%]
Cc1sc2c(C3CCNCC3)nc(Nc3cccc(F)c3)n2c1C | -126
O=C(c1cccc(-n2cccn2)c1)N1CCCOC(Cn2cccn2)C1 (configuration not stated) | -33.9
Cc1c[nH]nc1C1CCCCN1C(=O)CCn1nccc1C (configuration not stated) | -97
Cc1cc(C2CCCN2CCC(=O)N2CCc3sccc3C2)no1 (configuration not stated) | -1.53
CC(O)CN1CCC(CNCc2ccccc2F)CC1 (configuration not stated) | -0.868
CCOCC(O)c1nc2c([nH]1)CC(C)(C)CNC2=O (configuration not stated) | -96.9
Clc1cccc(Cl)c1CN(CCCN1CCOCC1)Cc1cccnc1 | -6.41
Cc1ccc(C2(O)CCN(C(=O)CCn3ccc(=O)[nH]c3=O)CC2)nc1 | -56.8
Cc1nc(COc2ccc(CNCCn3cccn3)cc2)cs1 | -107
Cc1noc(Cl)c1CCC(=O)N1CCc2sccc2C1 | 54.4
CCc1cnc(N)nc1NCCCn1nc(C)nc1C | -44.2
COCCOc1ccccc1C(=O)N1CCCC(c2cc(C)[nH]n2)C1 (configuration not stated) | -15.2
O=C(NCCNC1CCCCC1)c1cccs1 | -44.7
CC(C)c1noc(CCC(=O)N2CCSCC2)n1 | -159
c1cnnc(N2CCCC(NCc3nnc(-c4ccco4)o3)C2)c1 (configuration not stated) | -31.5
Cc1nn(C)c(N2CCOCC2)c1CNCc1ccc2c(c1)OCO2 | 64.5
NS(=O)(=O)c1ccc(NCc2ccccc2F)cc1C(F)(F)F | -6.73
COc1ccccc1C(=O)N1CC(=O)N(C2CCCCC2)CC(O)C1 (configuration not stated) | -37
COc1ccc(OCCc2sc(C3(O)CCCNCC3)nc2C)cc1 (configuration not stated) | 5.84
Cc1ccc(N2CCCC(NCc3nc(C)c(C)o3)C2)nn1 (configuration not stated) | -26.7
Cc1noc(C)c1CN1CCN(c2ccnc(-c3ccccc3)n2)CC1 | -33.7
COCCC(=O)N1C[C@H]2CN(Cc3cccnc3)C(=O)[C@H]2C1 | -55.2
CC(=O)N1CCO[C@@H]2CN(S(=O)(=O)C3CC3)C[C@@H]2C1 | -114

SMILES | INHIBITION [%]
O=C(NCc1cc(Br)cs1)Nc1cn[nH]c1 | -116
Cn1ccc2c(NC(=O)Cn3ncc4c(c3=O)CCCC4)cccc21 | -90.4
CC(C)c1n[nH]c(C(=O)Nc2cc[nH]n2)c1Br | -208
Cc1ccc(CNC(=O)c2ccc(=O)n(C)n2)c(OCC2CC2)c1 | -124
CN1C(Cn2cccn2)C[C@@H]2CN(C(=O)c3cccc(C#N)c3)CC[C@@H]21 (some centres not stated) | -95.8
Fc1ccc(C2(NCc3ccccc3)CCOCC2)cc1 | 64.2
CCc1noc(C2CCCCN2C(=O)c2cccs2)n1 (configuration not stated) | -105
COCCCNC1N=C(n2nc(C)cc2C)Nc2sc3c(c21)CCCC3 (configuration not stated) | 46.7
Cc1c(-c2cc(C(F)(F)F)nc(N3CCC(N)CC3)n2)cnn1C | 22.7
Cc1cccc(CN2C[C@@H]3CCCO[C@@H]3[C@H](Nc3ccccn3)C2)n1 | 55.6
COc1cccc(CNCCc2cc(F)cc3c2OCOC3)c1OC | 56.8
CC(=O)N1CCC(Oc2ccc(Cl)cc2C(=O)N2CCCO2)CC1 | -31
COc1ncccc1CNCc1c(C(C)C)nn(C)c1OC | -29.9
CCOc1c(CNCCCn2ccnc2)cc(Cl)cc1OC | 66.5
Cc1cc2ccccc2n1CCC(=O)N1CCCC2(CC1)CNC(=O)O2 (configuration not stated) | 21.3
CC(Cn1cncc1-c1cnn(C2CCCCC2)c1)N1CCCCC1 (configuration not stated) | 13.6
CCN1CCN(c2ccccc2NC(=O)N(C)C2CCSC2)CC1 (configuration not stated) | 37.6
O[C@@H]1C[C@H]2CN(CC3CCCCC3)[C@H](Cc3ccccc3)CN2C1 | 37.6
Cc1cc(C[C@@H]2CCC[C@H]2NCc2ccccc2F)on1 | -4.92
Nc1cc(N2CCC(c3cc(Cc4ccccc4)n[nH]3)CC2)ccn1 | 11.1
CCN(c1ccc(C(=O)NCc2ccnc(C)n2)cc1)C(C)C | 22.7
Cc1nn(CC(C)C)c(N(C)C)c1CNCc1ccc2c(c1)OCO2 | 54.6
CCc1nnsc1C(=O)NCc1nnc2n1CCC2 | -217

SMILES | INHIBITION [%]
Cc1nc(CNCC2CCCN2c2cccnn2)cs1 (configuration not stated) | -34.2
Cc1ccc2c(c1)CCC21CCN(C(=O)CN(C)C)CC1 | 50.7
Cc1nc(-c2ccc(Cl)cc2)n(CC(=O)NC(C)C)c(=O)c1CCO | -186
Cc1nn(C)c(C)c1-c1ccnc(N(C)Cc2noc(C(C)C)n2)n1 | -25.3
Cn1cc(C(NCc2ccc(F)cc2)c2cccc(F)c2)cn1 (configuration not stated) | 13.6
COC1CCN(CCNc2ncc(Br)cc2C)CC1 | 60.6
CC(=O)c1cc(Br)cc(F)c1OCC(=O)NC(C)C | -96.4
Cc1cnc(CCN(C)C(=O)c2ccc(O)nc2C)s1 | -151
Clc1cccc(C(CNc2ncccn2)N2CCOCC2)c1 (configuration not stated) | -57
Cn1cc(N2C[C@@H]3CN(CC4CCOCC4)C[C@@H]3C2=O)cn1 | -67.1
CCNc1ncc(CN2C[C@@H]3CC[C@H]2CN(C(=O)C2CCC2)C3)cn1 | -47.5
CC1CCC(NC(=O)c2nn(C)cc2Br)CC1 (configuration not stated) | -46.7
COc1ccc(C2CCCN2C(=O)NCCn2ccnc2)cc1 (configuration not stated) | 59.1
Cc1nnc2n1CCN(Cc1ncc(-c3ccccc3)o1)C2 | -95.9
Cc1csc(CCCNc2ccc(S(N)(=O)=O)cc2C#N)n1 | -9.07
CCC(=O)N(C)C1CCN(Cc2ncc(C)c(OC)c2C)CC1 | -102
COc1ccc(OC)c(CNCCc2cc(F)cc3c2OCOC3)c1 | 66.3
O=C(NCc1ccco1)[C@@H]1CC[C@@H]2[C@@H](CCN2Cc2ccc(F)cc2)O1 | 67.2
O=C(N1CCCCC1)N1CCN(CC(O)c2ccccc2)CC1 (configuration not stated) | -4.34
Cc1cccnc1CN1CCN(C(=O)c2cnn(C(C)C)c2)CC1 | -15.2
Cc1ccc(N2C[C@@H]3CN(C(=O)c4ccccc4)CCO[C@@H]3C2)nn1 | -12.5
Cc1nc(CNC2CCN(Cc3ccccc3)C2)sc1C (configuration not stated) | 7.17
CNS(=O)(=O)c1cccc(C(C)NCc2cccc(O)c2)c1 (configuration not stated) | 3.69

SMILES | INHIBITION [%]
CN1CCC2(Cc3ccccc3CN(C(=O)Cc3cccc(Cl)c3)C2)C1 (configuration not stated) | 54.8
CCOc1ccc(OCCN2CCC(N3CCNC3=O)CC2)cc1 | -43.4
CCCc1ccc2oc(C(=O)N3CCCN(C)CC3)c(C)c2c1 | -22.2
Cn1cc(C2CCCN2Cc2csc(-c3ccccc3)n2)cn1 (configuration not stated) | 53.8
c1cnn(CC2CCCCN2Cc2cn3ccsc3n2)c1 (configuration not stated) | -19.1
COc1cccc(-c2cc(NCCO)nc3[nH]ccc23)n1 | -62.1
O=C(c1cccc2cccnc12)N1CCCC(n2ccnc2)C1 (configuration not stated) | 55.4
NC(=O)CN1CCC(NC(=O)COc2ccc(Cl)c(Cl)c2)CC1 | -138
CNC(=O)CNC1CC2(CCN(c3ncccn3)CC2)c2ccccc21 (configuration not stated) | -84.5
CC(C)NC(=O)NCC1(COc2cnccn2)C[C@@H](O)[C@@H](O)C1 (some centres not stated) | -54.9
CN(Cc1ccccc1)CC1CC2(CO1)CN(Cc1cnn(C)c1)C2 (configuration not stated) | 52.1
CNS(=O)(=O)c1cccc(C(C)NCc2ccco2)c1 (configuration not stated) | 2.96
Cn1ncc2c(NCCn3cccc3)nc(C3CCCC3)nc21 | 9.86
COCC(O)CNC(=O)Nc1ccc(Cl)cc1-n1cccc1 (configuration not stated) | -45.8
CNC(=O)c1nc(CN2CCOC(Cc3ccc(F)cc3)C2)no1 (configuration not stated) | 51.7
c1cc(-c2cnccn2)cc(-c2ccn(CCCN3CCCCC3)n2)c1 | 21.9
CC(C)N1CCC2(CC1)CC(CC(N)=O)c1ccc(F)cc12 (configuration not stated) | -12.3
Cn1ccnc1C(NCc1ccccc1)c1ccc(F)cc1 (configuration not stated) | -60.5
CCOC(=O)C1CCN(c2cc(C(=O)N3CCOCC3)nc(C)n2)CC1 | -5.84
c1ccc(Cc2noc(CCNC3CCOC4(CCOCC4)C3)n2)cc1 (configuration not stated) | -43.3
